# Rows were chosen to be rich in hits. Some 19% of all compounds tested hit in one or more screens of this group.
# TDP1 cell noCPT – qHTS for Inhibitors of human tyrosyl-DNA phosphodiesterase 1 (TDP1): qHTS in cells in absence of CPT | DT40 Tdp1-/- hTDP1 cells, no CPT, ATP luminescence, 48 h | Potency, µM (doses to about 46.2 µM), for inactives: at the top dose activity change, negative = growth inhibition, usual class: inhibitors | 420,000 tested, 15% active; further: potency means the concentration at half of the fitted maximal effect; nearly all actives have a fitted effect of over 55% in size
#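 Luminescent ATP content (CellTiter-Glo) served as the growth readout. Knockout chicken DT40 cells expressing human TDP1 were exposed to compounds without camptothecin for a minimum 48 hr at 37 °C.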
# DT40 TDP1 CPT – qHTS for Inhibitors of human tyrosyl-DNA phosphodiesterase 1 (TDP1): qHTS in cells in presence of CPT; chicken DT40 Tdp1-/-;hTDP1 cells + 20 nM CPT, ATP luminescence, 48 h; Potency, µM (doses to about 46.2 µM), inactives show at the highest dose activity change, negative = growth inhibition, most hits filed as inhibitors; 420,000 tested, 12% active; further: potency means the concentration at half of the fitted maximal effect; nearly all actives have a fitted effect of over 55% in size
#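 Chicken DT40 Tdp1-/- cells complemented with human TDP1, 400 cells/well, exposed to compounds plus 20 nM camptothecin for at least 48 h at 37 C; viability read as ATP content by CellTiter-Glo luminescence.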
# IL-1B inflam inh – qHTS for Inhibitors of Inflammasome Signaling: IL-1-beta AlphaLISA Primary Screen; activity change, % at 57.5 µM; THP-1 LPS/ATP IL-1B secretion, AlphaLISA, 16 h; active compounds read low; 360,000 tested, 4.7% active; in the data active means activity change below about -50%; inconclusive means mostly about -30% to -49%
#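 Secreted IL-1B measured by AlphaLISA bead assay after 16 h compound exposure of THP-1 cells; compounds (final up to 57.5 uM) added 1 h before LPS (250 ng/mL) and ATP (1.25 mM) stimulation; lower signal means less secretion.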
# TDP1 block – qHTS Assay for Inhibitors of Tyrosyl-DNA Phosphodiesterase (TDP1); Tyrosyl-DNA phosphodiesterase 1 (Homo sapiens), Q9NUW8; recombinant TDP1, AlphaScreen DNA substrate cleavage; Potency, µM (titrated, usually from 130 µM), for inactives: at the top dose activity change, negative = inhibition, most hits filed as inhibitors; 350,000 tested, 0.28% active; further: potency means the concentration at half of the fitted maximal effect; nearly all actives have a fitted effect of over 40% in size
# Target sequence (Q9NUW8 whole entry, looked up): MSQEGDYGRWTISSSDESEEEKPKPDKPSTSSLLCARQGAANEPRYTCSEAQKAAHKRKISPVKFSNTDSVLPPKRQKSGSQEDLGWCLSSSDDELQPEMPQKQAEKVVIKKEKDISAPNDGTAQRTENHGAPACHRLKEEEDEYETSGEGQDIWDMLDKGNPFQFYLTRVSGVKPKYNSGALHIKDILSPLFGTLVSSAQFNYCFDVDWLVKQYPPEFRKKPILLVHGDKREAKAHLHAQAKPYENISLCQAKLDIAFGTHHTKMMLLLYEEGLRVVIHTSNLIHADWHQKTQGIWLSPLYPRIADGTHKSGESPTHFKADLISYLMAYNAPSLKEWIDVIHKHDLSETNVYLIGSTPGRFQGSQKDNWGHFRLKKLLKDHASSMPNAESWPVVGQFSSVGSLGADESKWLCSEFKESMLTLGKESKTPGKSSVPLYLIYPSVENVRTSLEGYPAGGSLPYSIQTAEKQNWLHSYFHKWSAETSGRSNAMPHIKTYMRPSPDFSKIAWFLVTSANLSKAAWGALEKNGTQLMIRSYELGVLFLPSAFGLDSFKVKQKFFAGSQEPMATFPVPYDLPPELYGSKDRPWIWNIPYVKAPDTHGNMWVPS
#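 Signal: AlphaScreen proximity between streptavidin donor and anti-FITC acceptor beads on intact substrate. Reaction: Tdp1 1 nM, substrate 15 nM final, 5 min RT after 15 min compound preincubation.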
# Giardia killer – Small Molecules that selectively kill Giardia lamblia: qHTS. activity change, % at 7.66 µM, hits read low. Giardia lamblia trophozoite viability. 340,000 tested, 0.15% active. AID 540267, 2011; in the data active means activity change below about -80%; inconclusive means between about -30% and that limit;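 further: parasites exposed to compound for two days anaerobically before the ATP read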
#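 Trophozoite viability was measured as ATP-dependent luminescence, read 15-30 min after reagent addition. Before that, parasites at 100 cells/well were exposed to compounds for 48 h, anaerobically, at 37 deg C.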
# ELG1 DNA repair – qHTS screen for small molecules that inhibit ELG1-dependent DNA repair in human embryonic kidney (HEK293T) cells expressing luciferase-tagged ELG1; 330,000 tested, 2.3% active; Potency, µM (titrated, usually from 46.1 µM), for the others: at the highest dose activity change, negative = inhibition, usual class: inhibitors; HEK293T ELG1-luciferase reporter, luminescence, 16 h; DNA damage induced by 5-fluorouridine; further: potency means the concentration at half of the fitted maximal effect; nearly all actives have a fitted effect of over 55% in size
#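 In this reporter screen, reduction of luminescence relative to DMSO vehicle indicated activity. Compounds and 5-fluorouridine were added together to 2,000 cells per well, incubated for 16 hr at 37 °C, then developed with ONE-Glo.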
# The depositor's hits bear a star; u = inconclusive; x = no result given; ! = not confirmed by another sample; [ ] = remark or other dose. Unless noted, the call rests on the fitted dose curve; in most records, active means well fitted curve in the direction sought with a large enough effect; inconclusive means small, poorly fitted or top-dose-only effect, or another doubt; inactive means no such curve, though single readings can be large; an effect the other way counts as inactive or inconclusive. On the % scale 0 is the no-effect control and ±100 the full control effect.
SMILES,TDP1 cell noCPT,DT40 TDP1 CPT,IL-1B inflam inh,TDP1 block,Giardia killer,ELG1 DNA repair
Cc1[nH]c(=O)n(C(C)(C)C)c(=O)c1Cl,x,x,x,8%,x,x
CCOP(=S)(OCC)SCSP(=S)(OCC)OCC,u,-5%,2,x,-23,x
c1ccc2cc3c(cc2c1)-c1cccc2cccc-3c12,x,x,x,-4%,x,x
COc1ccc(CNC(=O)Cn2c(=O)oc3cc(S(=O)(=O)N4CCCC4)ccc32)cc1,u,18µM*,-6,4%,-7,-5%
CCOC(=O)C1C2NC(=O)N(Cc3ccccc3)C1(C)Oc1c(OC)cccc12 (stereo not given),-15%,-18%,22,5%,-9,-6%
CN(C)CCCNCC(=O)Nc1ccc(Cl)cc1C(=O)c1ccccc1,1%,5%,-19,2%,-2,15%
CCN[C@H](C)Cc1cccc(C(F)(F)F)c1,4%[92.5 µM],3%[92.5 µM],x,x,x,x
O=c1oc2ccccc2cc1-c1cn2cc(Cc3ccc(F)cc3)sc2n1,2.1µM*,5.2µM*,x,4%,x,x
Cc1cccc(OC(C)C(=O)NCC2(N(C)C)CCCCC2)c1C (stereo not given),-26%,-24%,x,-3%,x,x
N#CC(C#N)=Cc1ccc(O)c(O)c1,19µM*!,21µM*!,9,5%[56.1 µM],2,8%
C[C@H]1CNCCc2ccc(Cl)cc21,-12%,-3%,x,x,x,x
O=C1NC(=O)C(=CN2CCc3ccccc32)C(=O)N1,-5%,u,-6,-2%,23,u
[O]=[Sb]([OH])([OH])[c]1ccccc1,-6%,3%,x,u,-3,x
COc1ccc(CC(N)c2csc(NC(=O)Nc3ccccc3Oc3ccccc3)n2)cc1 (stereo not given),16µM*,u,u,x,x,x
C=CCN1C(=O)NC(=O)/C(=C/c2cccn2C)C1=O,u,u,0,-1%,-3,u
O=C(c1ccc(Cl)cc1)C1CCCN(Cc2cccc3cnccc23)C1 (stereo not given),6.5µM*,21µM*,-7,0%,10,u
C#C[C@]1(O)C=C[C@H]2[C@@H]3CCC4=CC(=O)CC[C@@H]4[C@H]3CC[C@@]21CC,15µM*,15µM*,x,x,x,x
COC(=O)C1=C(c2ccc(OC(F)(F)F)cc2)C[C@@H]2CC[C@H]1N2C(=O)N1CCOCC1,1.8µM*,2.6µM*,0,0%,-1,22%
COc1cccc(C2Nc3ccccc3C(=O)N2Cc2ccccc2)c1 (stereo not given),u,-2%,u,x,-9,x
COC(=O)c1ccc(NC(=O)c2cccn(Cc3ccccc3C)c2=O)cc1,11%,-12%,x,5%,x,x
COc1cccc(C(C)(O)c2nc(-c3cccc(F)c3)cs2)c1 (stereo not given),u,u,-15,x,x,x
COC(=O)C1=C(c2ccc(-c3ccccc3)c(F)c2)C[C@@H]2CC[C@H]1N2C(=O)NCc1ccco1,6.5µM*,7.3µM*,-16,6%,-1,u
COC(=O)C1=C(c2ccc(OC(F)(F)F)cc2)C[C@@H]2CC[C@H]1N2C(=O)N1CCC(C)CC1,5.8µM*,6.5µM*,0,-3%,u,1%

# Bioassay records: PubChem, National Center for Advancing Translational Sciences (NCATS)
